A selection: hits, their analogues and other compounds. The true share with any hit is near 0.68%.
AMA1 RON2 block: disrupts binding of P. falciparum AMA1 to RON2; AlphaScreen AMA1-biotinylated RON2 peptide binding; Potency, µM (titrated, usually from 58.2 µM), without a hit: top-dose activity change, negative = inhibition, hits mostly inhibitors; actives 0.2% (n = 360,000); AID 720542;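 also: 0% = vehicle wells and -100% = peptide control; nearly all actives have a fitted effect of over 45% in size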
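AMA1 (3D7) with his tag at 25 nM final met compounds first, then biotinylated RON2 peptide at 25 nM; detection used donor plus acceptor beads, 10 µg/mL apiece, read by AlphaScreen after 30 min at room temperature.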
RE007 growth inh: less growth of the S. pombe RE007 Vpr strain. S. pombe RE007 Vpr strain, BacTiter-Glo ATP luminescence, 24 h. actives 0.21% (n = 360,000). AID 651644. Potency, µM (highest dose often 92.2 µM), for the others: top-dose activity change, negative = less growth, hits mostly inhibitors; active = well fitted falling curve with a large enough effect; inconclusive = small, poorly fitted or top-dose-only effect; inactive = no such curve, though single readings can be large or run the other way; also: nearly all actives have a fitted effect of over 50% in size
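Fission yeast strain RE007, carrying one chromosomally integrated HIV-1 vpr copy, was seeded at OD 0.01 in PMG+AL medium with 23 nL pinned compound. After 24 h at 30 °C and 99% humidity, viability was read by BacTiter-Glo luminescence.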
LmPK inhibitor: LmPK (Leishmania mexicana) enzyme inhibition; Q27686; purified LmPK, Kinase-Glo ATP luminescence, 1 h; Potency, µM (top dose mostly 57.5 µM), without a hit: top-dose activity change, negative = inhibition, hits mostly inhibitors; actives 0.37% (n = 290,000)
Target sequence (Q27686 whole entry, looked up): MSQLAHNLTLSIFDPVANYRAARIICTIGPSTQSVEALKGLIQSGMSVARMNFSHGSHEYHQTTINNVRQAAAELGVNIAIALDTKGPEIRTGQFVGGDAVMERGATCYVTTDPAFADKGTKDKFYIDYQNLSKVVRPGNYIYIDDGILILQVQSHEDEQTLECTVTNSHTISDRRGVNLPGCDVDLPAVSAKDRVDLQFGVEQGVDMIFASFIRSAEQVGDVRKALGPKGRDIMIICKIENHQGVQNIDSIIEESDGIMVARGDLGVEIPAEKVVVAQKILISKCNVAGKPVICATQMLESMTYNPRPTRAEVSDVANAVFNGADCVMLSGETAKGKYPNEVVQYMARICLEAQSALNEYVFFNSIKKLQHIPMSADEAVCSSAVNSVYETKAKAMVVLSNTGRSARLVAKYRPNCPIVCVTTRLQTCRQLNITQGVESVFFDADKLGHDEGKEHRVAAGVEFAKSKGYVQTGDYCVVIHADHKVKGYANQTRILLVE
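Screened at intermediate enzyme activity to detect both inhibitors and activators: LmPK at 0.1 nM, with a 0.5 nM enzyme column as activation reference. PEP 0.5 mM, ADP 0.1 mM; ATP detected by luminescence after 1 h.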
Tb PYK inh: blocks Trypanosoma brucei pyruvate kinase; Q57TT1; TbPYK enzyme, Kinase-Glo Plus ATP luminescence, 45 min; Potency, µM (doses to about 76.8 µM), for inactives: top-dose activity, negative = inhibition, usual class: inhibitors; actives 0.12% (n = 410,000); AID 624173; also: nearly all actives have a fitted effect of over 50% in size
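Enzyme and substrate buffer are dispensed first and compound is pin-transferred. ADP at 130 uM final then starts the reaction, which runs 45 min at room temperature. Detection reagent is added for 10 min before luminescence is imaged.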
An asterisk follows results filed as active; ? = inconclusive; · = not tested or not shown; ! = not confirmed by another sample; [ ] = remark or other dose. Unless noted, calls follow the shape of the dose curve; as a rule, active = well fitted curve in the direction sought with a large enough effect; inconclusive = small, poorly fitted or top-dose-only effect, or another doubt; inactive = no such curve, though single readings can be large; an effect the other way counts as inactive or inconclusive. Unless noted, % is scaled to controls: 0 for no effect and ±100 for the full control effect; potency is read from the fitted curve at half-maximal effect.

SMILES	AMA1 RON2 block	RE007 growth inh	LmPK inhibitor	Tb PYK inh
Oc1c(N=Nc2nn[nH]n2)ccc2ccccc12	?	-18.1%[18.4 µM]	·	-19.8%
COc1ccccc1N1CCN(C(=O)C(=O)c2cccc([N+](=O)[O-])c2)CC1	-11.7%	8.5%	·	·
CN1CCN(c2ccc([N+](=O)[O-])c3no[n+]([O-])c23)CC1	-29.1%	31.6µM*	-22.3%	-24.2%
O=[N+]([O-])c1ccccc1/C=N\N1CCN(c2ccccc2)CC1	22.4µM*	?	4.1%	-1.2%
Fc1ccc(N=c2ssnc2Cl)c(F)c1	-9.7%	-13.8%	-26.3%	14.1µM*
O=C(C=Cc1ccccn1)c1ccccc1	2.1%	25.1µM*	·	4.4%
Fc1cccc(F)c1/C=C/c1ccc2ccccc2n1	7.3%	?	8.91µM*	?
COc1cccc(N=Nc2ccc3ccccc3c2O)c1	2.82µM*	-6.9%	-6.3%	-18.5%
CCc1nnc(NC(=O)C2CC(=O)N(C3CCCCC3)C2)s1 (stereo not given)	4.4%	-5.6%	-0.4%	-16.7%
CCN(CCO)C1CC(=O)N(c2ccccc2C)C1=O (stereo not given)	4.7%	22.4µM*	-0.8%	-5.9%
CN=CC1=C(O)c2ccccc2C1=O	0.0%	-6.7%	1.0%	4.2%
CCCCN=Cc1c(C)[nH]n(-c2ccccc2)c1=S	29.9%	1.2%	?	7.94µM*
N#Cc1ccc(N=c2ssnc2Cl)cc1	-11.2%	35.5µM*!	-2.3%	14.1µM*
COc1cccc(C2=NC(C)(C)NC(c3ccccc3O)C2)c1 (stereo not given)	-17.9%	?	-5.0%	12.4%
Cc1ccccc1C(=O)Nc1ccc2c(c1)OCCO2	4.0%	11.2%	-10.2%	-14.4%
COc1cccc(/C=N/NC(=O)C(=O)N/N=C/c2cccc(OC)c2O)c1O	?	4.6%	-1.6%	2.1%
COc1ccc(OC)c(NC(=O)c2ccc(-c3cccs3)cc2)c1	28.2µM*	-6.5%	5.8%	-6.9%
CCCOc1ccc(N2C(=O)CC(N3CCCC(C(=O)N4CCCC4)C3)C2=O)cc1 (stereo not given)	4.5%	17.8µM*	2.0%	-11.8%
COc1ccc(-c2n[nH]c(=S)n2-c2ccc(C)cc2)cc1	79.0%	18.6%	2µM*	?
CSc1nc(C)c(CCOC(=O)c2cccc(C)c2)c(=O)[nH]1	-0.7%	-0.4%	6.3%	-0.1%
COc1cc(N=c2ssnc2Cl)cc(OC)c1OC	-9.0%	-16.1%	-0.8%	?
Nc1ccc(Cl)cc1C(=O)c1ccccc1	-15.7%	15.6%	8.7%	-1.3%
CC(C)(C)c1ccc(C(=O)O/N=C(\N)c2ccccn2)cc1	42.9%	-2.0%	-15.7%	-8.1%
O=C1/C(=C/Nc2ccc3c(c2)OCO3)CCc2ccccc21	-11.2%	?	12.6µM*	?
Clc1cccc(C2CCN(Cc3nc(CC4CC4)no3)C2)c1 (stereo not given)	?	-35.6%	-0.9%	-12.6%
SMILES	AMA1 RON2 block	RE007 growth inh	LmPK inhibitor	Tb PYK inh
COc1ccc(N2CCN(CC(O)COC(c3ccccc3)c3ccccc3)CC2)cc1 (stereo not given)	?	1.8%	2.5%	-13.1%
Cc1cc(NC(=O)COC(=O)c2ccccc2Cl)no1	14.0%	-1.3%	·	-1.3%
Oc1ccc(-c2n[nH]c(=S)n2Cc2ccccc2)cc1	-6.3%	14.2%	8.91µM*	?
CCOC(=O)NNc1ccc2nonc2c1[N+](=O)[O-]	?	25.1µM*	-1.2%	-16.5%
COC(=O)c1ccc2nc(-c3cccc(N)c3)cn2c1	-2.5%	-13.6%	25.1µM*	-14.5%
CCN(CC)S(=O)(=O)c1ccc2c(c1)nc(SC(C)C(N)=O)n2-c1ccc(OC)cc1 (stereo not given)	-1.0%	1.8%	2.9%	-21.8%
C=CC[n+]1ccc(/C=C2\C=Cc3cc(C)ccc3N2CC)c2ccccc21	?	31.6µM*	?	-33.6%
O=C(C1CCCN(C2CC(=O)N(c3ccc(F)cc3)C2=O)C1)N1CCCC1 (stereo not given)	44.5%	44.7µM*	4.3%	-1.0%
COc1ccc(C(=O)N2CCN(CCNC(=O)C(=O)Nc3ccc(F)cc3)CC2)cc1	0.2%	-7.3%	1.7%	0.0%
COc1ccc(N=CC2=C(O)c3ccccc3C2=O)cc1	15.7%	16.1%	3.16µM*	-19.8%
COc1ccc(NC(=O)CCC(=O)c2cccs2)cc1Cl	15.3%	3.8%	3.7%	4.0%
COc1ccc(C(CCNCc2ccc(N(C)C)cc2)c2ccccc2)cc1 (stereo not given)	20µM*	10.6%	0.3%	-7.5%
Cc1ccc(/C=C/C(=O)NCCc2cccc(Cl)c2)o1	-5.5%	10.1%	1.7%	15.8µM*

Screens from PubChem.
